PubChem BioAssay (NCI)
Compounds without any hit were thinned out: in the full panel of roughly 83,000, 20% have a hit.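 Percent growth is the endpoint: 0 to 100 indicates growth inhibition (40 means 60% inhibition), 0 means no net growth, and negative values indicate cell death.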 Unmarked numbers belong to inactive results. Active and inactive are the calls of the source. The calls were made as follows: active = growth percent below 10; inactive = the rest.

Legend:
Assay in all cases: NCI-60 one-dose screen, 48 h (100 = growth as untreated, 0 = no growth, -100 = all killed)
Settings in all cases: 10 µM unless noted
DU-145 prostate = test system: DU-145 prostate
K-562 leukemia = test system: K-562 leukemia
MALME-3M melanoma = test system: MALME-3M melanoma
MDA-MB-231 breast = test system: MDA-MB-231 breast
RXF 393 renal = test system: RXF 393 renal
SF-268 CNS = test system: SF-268 CNS
SF-295 CNS = test system: SF-295 CNS
SF-539 CNS = test system: SF-539 CNS
UACC-257 melanoma = test system: UACC-257 melanoma
M14 melanoma = test system: M14 melanoma
HCT-15 colon = test system: HCT-15 colon
SNB-75 CNS = test system: SNB-75 CNS
SNB-19 CNS = test system: SNB-19 CNS
U251 CNS = test system: U251 CNS
PC-3 prostate = test system: PC-3 prostate
SK-MEL-5 melanoma = test system: SK-MEL-5 melanoma
UACC-62 melanoma = test system: UACC-62 melanoma
LOX IMVI melanoma = test system: LOX IMVI melanoma
SK-MEL-28 melanoma = test system: SK-MEL-28 melanoma

Cc1cccc2c(=O)c3c(sc12)c(NCc1ccccc1)nc1ccccc13
growth (DU-145 prostate): 102% | growth (K-562 leukemia): 101% | growth (MALME-3M melanoma): 110% | growth (MDA-MB-231 breast): 89.4% | growth (RXF 393 renal): 107% | growth (SF-268 CNS): 107% | growth (SF-295 CNS): 98.9% | growth (SF-539 CNS): 102% | growth (UACC-257 melanoma): 104% | growth (M14 melanoma): 103% | growth (HCT-15 colon): 64.3% | growth (SNB-75 CNS): 96.1% | growth (SNB-19 CNS): 107% | growth (U251 CNS): 101% | growth (PC-3 prostate): 89.1% | growth (SK-MEL-5 melanoma): 94.5% | growth (UACC-62 melanoma): 74.3% | growth (LOX IMVI melanoma): 93.6% | growth (SK-MEL-28 melanoma): 116%

CCCCCCCCCCCCCCCCCC1OCC(COC(=O)O[C@]2(CC)C(=O)OCc3c2cc2n(c3=O)Cc3cc4ccccc4nc3-2)O1 (stereo not given in full)
growth (DU-145 prostate): 76% | growth (K-562 leukemia): 88.4% | growth (MALME-3M melanoma): 101% | growth (MDA-MB-231 breast): 93.1% | growth (RXF 393 renal): 89.4% | growth (SF-268 CNS): 45.7% | growth (SF-295 CNS): 23.4% | growth (SF-539 CNS): 68.1% | growth (UACC-257 melanoma): 95.9% | growth (M14 melanoma): 75.3% | growth (HCT-15 colon): 83.5% | growth (SNB-75 CNS): 79.6% | growth (SNB-19 CNS): 57.6% | growth (U251 CNS): 56.5% | growth (PC-3 prostate): 77.8% | growth (SK-MEL-5 melanoma): 84.6% | growth (UACC-62 melanoma): 31.6% | growth (LOX IMVI melanoma): 59.7% | growth (SK-MEL-28 melanoma): 111%

C/C=C(\C)C(=O)N[C@H]1[C@@H](OC(C)=O)C[C@]2(C)C3CC[C@@]4(C)C(CC[C@@H]4C(C)N(C)C)C3CCC2[C@H]1O (stereo not given in full)
growth (DU-145 prostate): 87.4% | growth (K-562 leukemia): 50.2% | growth (MALME-3M melanoma): 7.93% (active) | growth (MDA-MB-231 breast): 78% | growth (RXF 393 renal): 83.2% | growth (SF-268 CNS): 42.7% | growth (SF-295 CNS): 78.2% | growth (SF-539 CNS): 37% | growth (UACC-257 melanoma): 3.29% (active) | growth (M14 melanoma): -32.7% (active) | growth (HCT-15 colon): 2.88% (active) | growth (SNB-75 CNS): 60.3% | growth (SNB-19 CNS): 101% | growth (U251 CNS): 68.7% | growth (PC-3 prostate): 45% | growth (SK-MEL-5 melanoma): 5.99% (active) | growth (UACC-62 melanoma): 13.6% | growth (LOX IMVI melanoma): 16.8% | growth (SK-MEL-28 melanoma): -35.8% (active)

Cc1c(C(=O)N[C@@H](Cc2ccccc2)C(=O)C(=O)NCc2ccc(F)cc2)[nH]c2ccccc2c1=O
growth (DU-145 prostate): 105% | growth (K-562 leukemia): 84.2% | growth (MALME-3M melanoma): 102% | growth (MDA-MB-231 breast): 100% | growth (RXF 393 renal): 103% | growth (SF-268 CNS): 97.4% | growth (SF-295 CNS): 105% | growth (SF-539 CNS): 101% | growth (UACC-257 melanoma): 101% | growth (M14 melanoma): 103% | growth (HCT-15 colon): 96.2% | growth (SNB-75 CNS): 88.5% | growth (SNB-19 CNS): 96.9% | growth (U251 CNS): 101% | growth (PC-3 prostate): 86.5% | growth (SK-MEL-5 melanoma): 98.7% | growth (UACC-62 melanoma): 91.7% | growth (LOX IMVI melanoma): 99.9% | growth (SK-MEL-28 melanoma): 100%

Fc1cc(-c2nnc3sc(-c4ccc(Cl)cc4Cl)nn23)c(Cl)cc1Cl
growth (DU-145 prostate): 92.7% | growth (K-562 leukemia): 107% | growth (MALME-3M melanoma): 52.3% | growth (MDA-MB-231 breast): 74.8% | growth (RXF 393 renal): 65.4% | growth (SF-268 CNS): 71.5% | growth (SF-295 CNS): 78.4% | growth (SF-539 CNS): 108% | growth (UACC-257 melanoma): 85.1% | growth (M14 melanoma): 97.5% | growth (HCT-15 colon): 90.7% | growth (SNB-75 CNS): 49.1% | growth (SNB-19 CNS): 79.5% | growth (U251 CNS): 75.5% | growth (PC-3 prostate): 94.4% | growth (SK-MEL-5 melanoma): 67.4% | growth (UACC-62 melanoma): 92.3% | growth (LOX IMVI melanoma): 96.2% | growth (SK-MEL-28 melanoma): 69.3%

COc1ccc2sc3c(NCCCNCCO)nc4ccccc4c3c(=O)c2c1
growth (DU-145 prostate): 41% | growth (K-562 leukemia): -28.2% (active) | growth (MALME-3M melanoma): 85.9% | growth (MDA-MB-231 breast): -12.9% (active) | growth (RXF 393 renal): 52.3% | growth (SF-268 CNS): 50.8% | growth (SF-295 CNS): 85.7% | growth (SF-539 CNS): 45.5% | growth (UACC-257 melanoma): 92.3% | growth (M14 melanoma): -66.6% (active) | growth (HCT-15 colon): 44% | growth (SNB-75 CNS): 65.9% | growth (SNB-19 CNS): 66.8% | growth (U251 CNS): 32.2% | growth (PC-3 prostate): 62.3% | growth (SK-MEL-5 melanoma): 81.4% | growth (UACC-62 melanoma): 85% | growth (LOX IMVI melanoma): -99.1% (active) | growth (SK-MEL-28 melanoma): 70.6%

O=c1n(Cc2ccc3ccccc3c2)ccn1Cc1ccc2ccccc2c1
growth (DU-145 prostate): 100% | growth (K-562 leukemia): 106% | growth (MALME-3M melanoma): 91.8% | growth (MDA-MB-231 breast): 91.4% | growth (RXF 393 renal): 96.4% | growth (SF-268 CNS): 84.7% | growth (SF-295 CNS): 94.5% | growth (SF-539 CNS): 87.7% | growth (UACC-257 melanoma): 101% | growth (M14 melanoma): 93.3% | growth (HCT-15 colon): 91.4% | growth (SNB-75 CNS): 53.2% | growth (SNB-19 CNS): 87.2% | growth (U251 CNS): 92.5% | growth (PC-3 prostate): 94.4% | growth (SK-MEL-5 melanoma): 95.5% | growth (UACC-62 melanoma): 89.8% | growth (LOX IMVI melanoma): 91.2% | growth (SK-MEL-28 melanoma): 94.3%

C[C@]12CC[C@@H]3c4cc(OC(F)F)c(OS(N)(=O)=O)cc4CC[C@H]3[C@@H]1CC[C@@H]2OS(N)(=O)=O
growth (DU-145 prostate): 42.1% | growth (K-562 leukemia): 16.8% | growth (MALME-3M melanoma): 41% | growth (MDA-MB-231 breast): 54% | growth (RXF 393 renal): 42.1% | growth (SF-268 CNS): 49.7% | growth (SF-295 CNS): 27.3% | growth (SF-539 CNS): 26% | growth (UACC-257 melanoma): 62.2% | growth (M14 melanoma): 31.1% | growth (HCT-15 colon): 20.1% | growth (SNB-75 CNS): -3.22% (active) | growth (SNB-19 CNS): 53.6% | growth (PC-3 prostate): 52.2% | growth (SK-MEL-5 melanoma): 27% | growth (UACC-62 melanoma): 54.1% | growth (LOX IMVI melanoma): 32.8% | growth (SK-MEL-28 melanoma): 50%

O=C(Cc1ccc2c(c1)OCCO2)Nc1nc2ccc(F)cc2s1
growth (DU-145 prostate): 107% | growth (K-562 leukemia): 76.3% | growth (MALME-3M melanoma): 97.3% | growth (MDA-MB-231 breast): 115% | growth (RXF 393 renal): 43% | growth (SF-268 CNS): 119% | growth (SF-295 CNS): 106% | growth (SF-539 CNS): 101% | growth (UACC-257 melanoma): 109% | growth (M14 melanoma): 100% | growth (HCT-15 colon): 77.2% | growth (SNB-75 CNS): 84.5% | growth (SNB-19 CNS): 116% | growth (U251 CNS): 103% | growth (PC-3 prostate): 93.2% | growth (SK-MEL-5 melanoma): 91.1% | growth (UACC-62 melanoma): 102% | growth (LOX IMVI melanoma): 93.8% | growth (SK-MEL-28 melanoma): 111%

Cc1nc2ccccc2c(/C=C/c2ccc(Cl)cc2)c1C(=O)/C=C/c1ccc(C(F)(F)F)cc1
growth (DU-145 prostate): -83.7% (active) | growth (K-562 leukemia): -7.8% (active) | growth (MALME-3M melanoma): -74.1% (active) | growth (MDA-MB-231 breast): -50.5% (active) | growth (RXF 393 renal): -85.9% (active) | growth (SF-268 CNS): -53.5% (active) | growth (SF-295 CNS): -88.2% (active) | growth (SF-539 CNS): -90.5% (active) | growth (UACC-257 melanoma): -37% (active) | growth (M14 melanoma): -38.6% (active) | growth (HCT-15 colon): -31.6% (active) | growth (SNB-75 CNS): -79.6% (active) | growth (SNB-19 CNS): -80.4% (active) | growth (U251 CNS): -84.5% (active) | growth (PC-3 prostate): -52.3% (active) | growth (SK-MEL-5 melanoma): -94.6% (active) | growth (UACC-62 melanoma): -59.3% (active) | growth (LOX IMVI melanoma): -89% (active) | growth (SK-MEL-28 melanoma): -69.7% (active)

COc1ccc(CN2c3ccccc3CCc3ccccc32)cc1F
growth (DU-145 prostate): 8.55% (active) | growth (K-562 leukemia): 6.04% (active) | growth (MALME-3M melanoma): 84.3% | growth (MDA-MB-231 breast): 17.5% | growth (RXF 393 renal): 17.8% | growth (SF-268 CNS): 38.9% | growth (SF-295 CNS): 11.7% | growth (SF-539 CNS): -16.2% (active) | growth (UACC-257 melanoma): 62% | growth (M14 melanoma): -8.51% (active) | growth (HCT-15 colon): 24.9% | growth (SNB-75 CNS): 23.2% | growth (SNB-19 CNS): 39% | growth (U251 CNS): 21.1% | growth (PC-3 prostate): 24.1% | growth (SK-MEL-5 melanoma): 19.8% | growth (UACC-62 melanoma): 24.8% | growth (LOX IMVI melanoma): 50.2% | growth (SK-MEL-28 melanoma): 50.8%

O=[N+]([O-])c1ccc(Cl)c(-c2cc(CCCCO)on2)c1
growth (DU-145 prostate): 111% | growth (K-562 leukemia): 102% | growth (MALME-3M melanoma): 102% | growth (MDA-MB-231 breast): 103% | growth (RXF 393 renal): 99.2% | growth (SF-268 CNS): 99.3% | growth (SF-295 CNS): 111% | growth (SF-539 CNS): 96.7% | growth (UACC-257 melanoma): 117% | growth (M14 melanoma): 110% | growth (HCT-15 colon): 110% | growth (SNB-75 CNS): 81.7% | growth (SNB-19 CNS): 95.4% | growth (U251 CNS): 101% | growth (PC-3 prostate): 104% | growth (SK-MEL-5 melanoma): 104% | growth (UACC-62 melanoma): 93.8% | growth (SK-MEL-28 melanoma): 107%

CNc1ccc(Nc2cccc(C)c2)c2c1C(=O)c1ccccc1C2=O
growth (DU-145 prostate): 85% | growth (K-562 leukemia): 92.7% | growth (MALME-3M melanoma): 147% | growth (MDA-MB-231 breast): 96.1% | growth (RXF 393 renal): 93.4% | growth (SF-268 CNS): 87.5% | growth (SF-295 CNS): 146% | growth (SF-539 CNS): 99% | growth (UACC-257 melanoma): 107% | growth (M14 melanoma): 122% | growth (HCT-15 colon): 85.1% | growth (SNB-75 CNS): 96.3% | growth (SNB-19 CNS): 99.6% | growth (U251 CNS): 95.4% | growth (PC-3 prostate): 95% | growth (SK-MEL-5 melanoma): 91% | growth (UACC-62 melanoma): 64.9% | growth (LOX IMVI melanoma): 81.5% | growth (SK-MEL-28 melanoma): 114%
